Laboratory results: PubChem BioAssay (NCI)
The panel holds about 83,000 compounds, 20% with a hit somewhere; the sample as a whole holds those more often.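 Note: values are percent growth. 100 is the growth of untreated cells, values between 100 and 0 indicate rising inhibition; between -100 and 0 indicates cell death.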 A number with no mark means an inactive call. The source made the active and inactive calls. The calls were made as follows: active = growth percent below 10; inactive = the rest.

Tests used:
Assay in all cases: NCI-60 one-dose screen, 48 h (100 = growth as untreated, 0 = no growth, -100 = all killed)
NCI-H23 lung = settings: 10 µM unless noted
NCI-H226 lung = settings: 10 µM unless noted
NCI-H322M lung = settings: 10 µM unless noted
HOP-62 NSCLC = settings: 10 µM unless noted
NCI-H460 lung = settings: 10 µM unless noted
HOP-92 NSCLC = settings: 10 µM unless noted
NCI-H522 lung = settings: 10 µM unless noted
A549/ATCC NSCLC = settings: 10 µM unless noted
786-0 renal = settings: 10 µM unless noted
COLO 205 colon = settings: 10 µM unless noted
DU-145 prostate = settings: 10 µM unless noted
K-562 leukemia = settings: 10 µM unless noted
MDA-MB-231 breast = settings: 10 µM unless noted
RXF 393 renal = settings: 10 µM unless noted
SF-268 CNS = settings: 10 µM unless noted
SF-295 CNS = settings: 10 µM unless noted
SF-539 CNS = settings: 10 µM unless noted
UACC-257 melanoma = settings: 10 µM
M14 melanoma = settings: 10 µM unless noted
MALME-3M melanoma = settings: 10 µM unless noted

SMILES | growth (NCI-H23 lung) | growth (NCI-H226 lung) | growth (NCI-H322M lung) | growth (HOP-62 NSCLC) [%] | growth (NCI-H460 lung) | growth (HOP-92 NSCLC) | growth (NCI-H522 lung) | growth (A549/ATCC NSCLC) [%] | growth (786-0 renal) | growth (COLO 205 colon) | growth (DU-145 prostate) | growth (K-562 leukemia) | growth (MDA-MB-231 breast) [%] | growth (RXF 393 renal) | growth (SF-268 CNS) [%] | growth (SF-295 CNS) | growth (SF-539 CNS) | growth (UACC-257 melanoma) [%] | growth (M14 melanoma) [%] | growth (MALME-3M melanoma) [%]
Nc1nc(-c2ccccc2)cs1 | 111% | 93.3% | 109% | 97 | 109% | 101% | 102% | 95.6 | 105% | 108% | 104% | 114% | 104 | 120% | 96.4 | 104% | 99.1% | 98.5 | 97.2 | 
Cc1cc(C)c(NC(=O)c2sc3nc4c(cc3c2N)CN(Cc2ccccc2)CC4)c(C)c1 | 55.2% | 49.5% | 39.3% | 33.7 | 10.8% | 37.7% | 13.5% | 30.3 | 39% | 12.3% | 27.6% | 9.63% (active) | 44 | 26.1% | 36.5 | 21.9% | 8.37% (active) | 48 | 40.2 | 
O=C(CC(O)c1ccncc1)c1ccccc1 (configuration not stated) | -18.6% (active) | 9.03% (active) | -8.53% (active) | 22.9 | 102% | 10.2% | -36.6% (active) | 15.5 | 9.96% (active) | -54.7% (active) | 3.98% (active) | 57.9% |  | -69.4% (active) | 74.9 | 51.8% | 8.03% (active) | 83.1 | 90.8 | 91.9
Nc1c(C(=O)Nc2ccccc2)sc2nc3c(cc12)CN(Cc1ccccc1)CC3 | 79.1% | 45.2% | 50% | 52.1 | 32.8% | 20.2% | 80.2% | 54.2 | 28.8% | 97.8% | 58.9% | 61.1% | 42.6 | 49.9% | 48.8 | 66.4% | 12.6% | 74 | 82.2 | 
Cc1ccc(C2=NN(c3ccc(S(N)(=O)=O)cc3)C(c3cn(-c4ccccc4)nc3-c3ccccc3)C2)cc1 (configuration not stated) | 93.8% | 97.8% | 101% | 105 | 38.9% | 27.7% | 75.2% | 65 | 109% | 101% | 65.7% | 21.9% | 82.7 | 95.8% | 42.7 | 104% | 112% | 98.8 | 96.1 | 
COc1ccc(/C=C/C(=O)c2cccc(B(O)O)c2)cc1O | 61.9% | 91.5% | 64% | 40.5 | 13.8% | 41.4% | 43.9% | 41.7 | 59.1% | 98.3% | -10% (active) | 8.39% (active) | 48.2 | 41.5% | 47.8 | 87.4% | 0.0331% (active) | 75 | 70.6 | 
COc1cc(CNC(=O)CSc2nc3ccccc3c(=O)n2Cc2cc(OC)c(OC)c(OC)c2)cc(OC)c1OC | 105% | 94.5% | 95.4% | 94 | 108% | 106% | 81.2% | 97 | 101% | 105% | 108% |  | 94.4 | 97.4% | 97.5 | 105% | 96.3% | 94.2 | 97.2 | 97.5
CC(=O)C1CCC(C)=CC1=O (configuration not stated) | 102% | 104% | 85.8% | 111 | 106% | 96.9% | 89.7% | 98.3 | 91.8% | 116% | 114% |  | 104 | 113% | 99.1 | 101% | 99.6% | 92.8 | 97.5 | 93.4
CNC(C)=O | 95.3% | 95.1% | 92% | 94.4 | 106% | 103% | 89% | 92.1 | 106% | 98.8% | 99.5% | 90.3% |  | 105% | 98.4 | 93.7% | 89.8% | 102 | 108 | 86.1
Clc1ccc([I+]c2ccc(Cl)cc2Cl)c(Cl)c1 | 18% | 102% | 77.2% | 36.5 | 81% | 14.9% | -91.1% (active) | 76 | 11.2% | -79.2% (active) | 4.04% (active) |  | 38.3 | -15.1% (active) | 26.5 | 97.4% | 16.8% | 66.4 | 88.8 | 50.2
O=[N+]([O-])c1cc(S(=O)(=O)OCC2CO2)ccc1Cl (configuration not stated) | 96% | 110% | 82.2% | 111 | 109% | 125% | 85.9% | 101 | 106% | 117% | 101% |  | 132 | 103% | 94.3 | 101% | 106% | 100 | 95.1 | 98.1
NC(C(=O)O)C(O)c1ccc(OCc2ccccc2)c(OCc2ccccc2)c1 (configuration not stated) | 96.3% | 99.2% | 109% | 88.7 | 108% | 73.8% | 93.5% | 93.4 | 98.7% | 106% | 107% | 95.6% |  | 100% | 97.4 | 97.8% | 97.2% |  | 97.4 | 114
CCOC(=O)c1ccccc1NC(c1ccccc1)c1ccc2cccnc2c1O (configuration not stated) | 30.3% | 7.15% (active) | 42.5% | 16.4 | 6.16% (active) | 16.5% | -1.69% (active) | 21.6 | 1.44% (active) | 16.3% | 36.9% | 30.2% |  | 25% | 28.6 | 25.4% | 11.8% | 22.1 | 15.7 | 54.4
COc1ncc(-c2ccc3ncnc(Nc4cccc(Cl)c4)c3c2)cc1NS(=O)(=O)C1CC1 | 54.2% | 24.1% | -5.8% (active) | 43.9 | 28.3% | -7.31% (active) |  | 26.3 | 62.6% | 31.4% | 26% | 60.5% | 37.9 | 1.04% (active) | 43 | 34.2% | 27% |  | 56.6 | 15.9
CCOC(=O)c1cc(/C(=N\O)c2cc(OC)c(OC)c(OC)c2)n2cc(C)cc(C)c12 | 55.2% | 74.3% | 66.2% | 32.3 | 4.9% (active) | 51.9% |  | 34.9 | 19.1% | 11.5% | 41.9% | 12.5% | 34.7 | 36.1% | 38.7 | 1.85% (active) | 15.8% |  | 10.5 | 37.8
C#CCN1C(=O)/C(=c2\sc3n(c2=O)NC2C(N=3)N(CC)C(=O)N2CC)c2ccccc21 (configuration not stated) | 54.1% | 87.4% | 95.8% | 80.9 | 99.2% | 76.4% |  | 85.6 | 61.2% | 37.1% | 41% | 3.27% (active) | 69.9 |  | 75.5 | 86.7% | 38.7% |  | 80.7 | 51.5
Cc1ccc2c(c1)ncn2-c1ncnc2c1CC(C)c1ccccc1N2C (configuration not stated) | 24% | 54.2% | 61.3% | 33.9 | 3.26% (active) | 24% |  | 23.5 | 24.9% | -33.4% (active) | 11.8% | 7.17% (active) | 26.9 | 72% | 19.9 | 13.3% | 4.79% (active) |  | 19.7 | 49.3
